Test results: the supplement of paper PMC11865577
Counter-ions that a name gives are not always drawn.

Tests used:
Test in all cases: normalised indicator fluorescence (fraction of RNA + indicator signal without compound); higher = less displacement of indicator (weaker competition)
Conditions in all cases: compound concentration: 5 uM, 30 min
[1] = tested on: hsa-mir-191 loop
Procedure, shortened: (§1)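 Displacement screen in 96-well plates: TO-PRO-1 or TO-PRO-3 indicator with RNA in 20 mM phosphate pH 7.0, 20 mM NaCl, 80 mM KCl. Each compound was added as 0.25 μL of 1 mM DMSO stock (about 5 uM final), and fluorescence was read after 30 min on an Infinite 200 PRO (excitation 485 or 620 nm). Values are indicator fluorescence after subtracting the buffer-plus-indicator blank, divided by the no-compound RNA-plus-indicator signal. Each is the mean of two independent experiments.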

[2] = tested on: hsa-mir-21 loop
Procedure, shortened: as §1

[3] = tested on: hsa-mir-221 loop
Procedure, shortened: as §1

[4] = tested on: hsa-mir-374a loop
Procedure, shortened: as §1

[5] = tested on: hsa-mir-6850 loop
Procedure, shortened: as §1

[6] = indicator: TO-PRO-1 0.1 uM, RNA concentration: 0.1 uM
[7] = indicator: TO-PRO-3 0.5 uM, RNA concentration: 0.5 uM

Structure (SMILES)	normalised indicator fluorescence [1, 6]	normalised indicator fluorescence [1, 7]	normalised indicator fluorescence [2, 6]	normalised indicator fluorescence [2, 7]	normalised indicator fluorescence [3, 6]	normalised indicator fluorescence [3, 7]	normalised indicator fluorescence [4, 6]	normalised indicator fluorescence [4, 7]	normalised indicator fluorescence [5, 6]	normalised indicator fluorescence [5, 7]
COc1ccc(O)cc1 [4-Methoxyphenol]	0.962	1.17	0.99	1.05	1.08	1.04	1.19	1.14	0.977	1.11
CC(C)c1cc(C(C)C)c(CC(=O)NS(=O)(=O)Oc2c(C(C)C)cccc2C(C)C)c(C(C)C)c1 [Avasimibe]	1.05	1.12	0.952	1.08	1.05	1.03	1.08		0.985	0.948
COc1ccc(C2CC(=O)c3c(O)cc(OC4OC(COC5OC(C)C(O)C(O)C5O)C(O)C(O)C4O)cc3O2)cc1OC (centres undefined) [Methyl hesperidin]	0.968	1.08	0.942	0.97	1.05	1.03	1.14	1.14	0.967	1.07
CC1(C)OC(=O)C=C[C@]2(C)[C@H]3CC[C@@]4(C)[C@H](c5ccoc5)OC(=O)[C@H]5O[C@]54[C@]3(C)C(=O)C[C@@H]12 [Obacunone]	1.07	1.03	1.06	1.08	1.12	1.07	1.11	1.09	0.979	1.05
COc1ccc([C@@H]2OC[C@H]3[C@@H]2CO[C@@H]3c2ccc(O[C@@H]3O[C@H](CO)[C@@H](O)[C@H](O)[C@H]3O)c(OC)c2)cc1OC [Forsythin]	1.06	1.04	0.926	0.988	0.939	1.04	1.09	1.09	0.927	1.07
COC1=C2C[C@@H](C)C[C@H](OC)[C@H](O)[C@@H](C)/C=C(\C)[C@H](OC(N)=O)[C@@H](OC)/C=C\C=C(/C)C(=O)NC(=CC1=O)C2=O [Geldanamycin]	1.09	1.08	1.04	1.05	1.04	1.09	1.11	1.31	1.09	1.02
O=C(COc1ccc(Cl)cc1)NC1CCC(NC(=O)COc2ccc(Cl)cc2)CC1 (centres undefined)	1.03	1.04	0.954	1.03	1.05	1.01	1.07	1.08	0.894	1.05
C[C@H]1[C@H](C)CC[C@]2(C(=O)O[C@@H]3O[C@H](CO[C@@H]4O[C@H](CO)[C@@H](O[C@@H]5O[C@H](C)[C@H](O)[C@@H](O)[C@H]5O)[C@H](O)[C@H]4O)[C@@H](O)[C@H](O)[C@H]3O)CC[C@]3(C)C(=CC[C@@H]4[C@@]5(C)C[C@@H](O)[C@H](O)[C@@](C)(CO)[C@@H]5CC[C@]43C)[C@H]12 [Asiaticoside]	1.02	1.03	0.968	0.996	0.992	1.03	1.09	1.16	1.03	1.11
O=c1ccc2ccc(O)cc2o1 [7-Hydroxycoumarin]	1.06	1.06	1.05	0.997	1.11	1.01	1.07	1.15	0.986	1.05
Cn1cc(C2=C(c3cn(CCCSC(=N)N)c4ccccc34)C(=O)NC2=O)c2ccccc21 [Ro 31-8220 Mesylate]	1.38	0.894		0.929		0.947		1.02	1.08	0.859
N#Cc1c(NC(=O)c2cccc3ccccc23)sc2c1CCCC2	1.04	0.988	1.02	1.01	0.919	1.02		0.983	1.08	1.02
O=c1ncn2nc(Sc3ccc(F)cc3F)ccc2c1-c1c(Cl)cccc1Cl [Neflamapimod]	1.04	1.05	0.973	1.04	1.03	1.22	1.07	1.3	0.955	1.02
O=c1cc(-c2ccc(O)c(-c3c(O)cc(O)c4c(=O)cc(-c5ccc(O)cc5)oc34)c2)oc2cc(O)cc(O)c12 [Amentoflavone]	0.994	1.42	1.16	1.23	1.19	1.17	1.29		1.07	1.03
O=C1c2c(O)cc(O)cc2OC(c2ccc(O)c(O)c2)C1O (centres undefined) [Taxifolin]	0.994	1.06	0.976	1.05	1.05	1.11	1.13	1.15	0.944	1.08
COc1c(C)cnc(Cn2cnc3c(Cl)nc(N)nc32)c1C	1.04	1.04	0.99	1.04	1.01	1.06	1.19	1.09	1.02	1.05
COC(=O)c1ccc([C@H]2c3[nH]c4ccccc4c3C[C@H](C(=O)OC)N2C(=O)CCl)cc1	1.05	1	0.974	1.02	0.997	1.09	1.01	1.39	1.09	1.03
